Source: PubChem BioAssay (several laboratories)
INS promoter inh: inhibitors of insulin promoter-driven GFP, primary screen, imaging, TRM-6 cells (human fetal islet line), eGFP reporter, cell count; inhibition, % at 2 µM; reporter expression induced with tamoxifen; actives 0.9% (n = 130,000); AID 1273, 2008;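 active = inhibition above the mean plus 3 SD, with well images judged a real hit on visual review, cut at about 60% in these data, passing the limit was not always enough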
E-sel TNF inh: E-selectin induction blockers in HUVEC – imaging, immunofluorescence, high content, primary screen; AID 1246, 2008; actives 0.71% (n = 120,000); HUVEC TNFa-induced E-selectin immunofluorescence; inhibition, % at 2 µM;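 active = inhibition above the batch mean plus 3 SD, and confirmed as a hit on visual image review, cut at about 43% in these data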;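 note: 0% = TNF-stimulated DMSO wells and 100% = unstimulated control wells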
VCAM1 TNFa inh: inhibitors of TNFa-induced VCAM1 expression, primary screen, imaging, HUVEC, TNFa stimulus, immunofluorescence; inhibition, % at 2 µM; AID 802, 2007; HUVEC TNFa-induced VCAM-1 immunofluorescence, high-content imaging; actives 0.48% (n = 95,000);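 active = inhibition above the batch mean plus 3 SD, with images confirmed as a hit by eye, cut at about 37% in these data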;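 note: 0% = TNF-stimulated DMSO wells and 100% = unstimulated control wells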
Phagocytosis inh: inhibitors of macrophage phagocytosis, primary screen, imaging, J774A.1 cells, IgG beads; J774A.1 macrophage IgG-bead phagocytosis; inhibition, % at 5 µM; actives 0.07% (n = 110,000);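 active = inhibition above the mean of the plate negative controls plus 5 SD, cut at about 13% in these data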;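 note: phagocytic index as fraction of beads internalized from green versus red external bead signal; plate controls were DMSO negative control for no effect and cytochalasin-D positive control for full effect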
TNFa cytotox: cytotoxicity in TNFa-stimulated HUVEC, primary screen, cytotoxicity control for VCAM1 expression modulator project, imaging, Hoechst nuclei count; HUVEC TNFalpha-stimulated, Hoechst cell count; cell count reduction, % at 2 µM; actives 0.17% (n = 93,000);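 active = cell count reduction exceeding the screen mean by over 5 SD, scaled to untreated wells per plate, cut at about 78% in these data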;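 note: cells counted after 24 h of TNF alpha exposure following the 1 h pretreatment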
F-actin modifier: modifiers of F-actin cytoskeleton organization, primary screen, imaging, HUVEC, phalloidin staining, high-content imaging; AID 836, 2007; inhibition, % at 2 µM; HUVEC TNFa F-actin phalloidin imaging; actives 0.18% (n = 91,000);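 active = inhibition above the batch mean plus 3 SD and confirmed as a hit by visual image inspection, cut at about 30% in these data, passing the limit was not always enough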
The depositor's hits bear a star; [ ] = remark or other dose. In the library only some 1.6% were active in any assay of this set; here they are far more common.

COc1ccc(/C=N/NC(=O)CNc2n[nH]c(=O)[nH]c2=O)cc1OC was read as Phagocytosis inh 97*[artifact].
CN(Cc1nc2ccccc2n1C)S(C)(=O)=O was read as INS promoter inh -23, E-sel TNF inh 4, VCAM1 TNFa inh -1, Phagocytosis inh -2, TNFa cytotox 1 and F-actin modifier 5.
For N/C(Cc1cccc2ccccc12)=N\OC(=O)c1ccc2c(c1)OCO2 the results were E-sel TNF inh 83*.
`CCCC(=O)NCCCc1nc2ccccc2[nH]1` gave E-sel TNF inh -8 and Phagocytosis inh 0.
For Cc1ccc(/C=N/n2c(=O)c(C(C)(C)C)nn3cnnc23)cc1 the results were E-sel TNF inh 80* and Phagocytosis inh -3.
`Cc1cc(C(=O)N/N=C/c2cccnc2)c(C)o1` gave INS promoter inh -38, E-sel TNF inh -26, VCAM1 TNFa inh 18, Phagocytosis inh 4, TNFa cytotox -3 and F-actin modifier 10.
Screening CC(=O)Nc1ccc(S(=O)(=O)N2CCN=C2C)cc1 returned INS promoter inh -15, E-sel TNF inh -17, VCAM1 TNFa inh -3, Phagocytosis inh 0, TNFa cytotox -19 and F-actin modifier 7.
Screening O=C(O)c1ccc(CNC(=O)c2ccc(C(F)(F)F)cc2)cc1 returned INS promoter inh 73* and E-sel TNF inh -17.
Cc1ccccc1CS(=O)(=O)c1nnc([C@H](Cc2ccccc2)NC(=O)OC(C)(C)C)o1 was read as INS promoter inh 78*, E-sel TNF inh 19, VCAM1 TNFa inh 75*, Phagocytosis inh 1, TNFa cytotox 9 and F-actin modifier 20.
For CC(c1ccccc1)N1CCc2[nH]c(=S)[nH]c(=O)c2C1 (centres undefined) the results were INS promoter inh 91*.
For C=CC[N+](C)(C)C/C(Cl)=C(\Cl)c1ccccc1 the results were INS promoter inh inconclusive, E-sel TNF inh 11, VCAM1 TNFa inh 11, Phagocytosis inh 0, TNFa cytotox -18 and F-actin modifier 15.
S=C(Nc1ccccc1)N1CCN(c2ccc(N3CCOCC3)nn2)CC1 was read as INS promoter inh 75*.
For CC(C)c1ccccc1-n1c(-c2cccnc2)n[nH]c1=S the results were INS promoter inh 29.
`Cc1oc2cc3c(C(=O)N4CCCCC4)c(C)oc3cc2c1C(=O)N1CCCCC1` gave E-sel TNF inh -27, VCAM1 TNFa inh 89*, Phagocytosis inh 0, TNFa cytotox 80* and F-actin modifier -22.
`O=c1c2cccnc2[nH]c(=S)n1CCCN1CCN(c2ccc(F)cc2)CC1` gave INS promoter inh -89, E-sel TNF inh 100*, VCAM1 TNFa inh -13, Phagocytosis inh -1, TNFa cytotox -14 and F-actin modifier -26.
For CCOC(=O)c1sc2nc(CC(=O)OC)nc(NCC(=O)OC)c2c1C the results were E-sel TNF inh -6, VCAM1 TNFa inh -2, Phagocytosis inh -2, TNFa cytotox -47 and F-actin modifier 5.
Screening Cc1cc(C(=O)CCl)c(C)n1-c1cccc([N+](=O)[O-])c1 returned E-sel TNF inh -25.
O=C(Nc1ccc2c(c1)OCO2)c1ccc2c(c1)OCO2 was read as INS promoter inh -26 and Phagocytosis inh 1.
COc1ccc(C2=Nn3c(nnc3-c3ccccc3OC)SC2)cc1OC was read as INS promoter inh -200, E-sel TNF inh -24, VCAM1 TNFa inh 48* and TNFa cytotox 55.
For COc1ccc(Nc2nc(C)cc(C)c2C#N)cc1OC the results were E-sel TNF inh 59*, VCAM1 TNFa inh 1, Phagocytosis inh -1, TNFa cytotox -4 and F-actin modifier -2.
For COc1ccc(CNC(=O)c2n[nH]c3ccccc23)cc1OC the results were INS promoter inh 27 and E-sel TNF inh -14.
`CCCn1c(N)cc(=O)n(C)c1=O` gave E-sel TNF inh -11.
`Cc1ccc(S(=O)(=O)NNC(=O)CCCCC(=O)NNS(=O)(=O)c2ccc(C)cc2)cc1` gave INS promoter inh -61.
Screening O=C(CSCC(=O)NC1CC1)Nc1ccc2ccccc2c1 returned INS promoter inh 6, E-sel TNF inh -6, VCAM1 TNFa inh 9, TNFa cytotox -35 and F-actin modifier 18.
CC(Cc1ccccc1)NC(=O)/C=C/c1ccc([N+](=O)[O-])cc1 (centres undefined) was read as INS promoter inh 15 and Phagocytosis inh -2.
CN1CCN(C(=O)C(N)Cc2ccccc2)CC1 (centres undefined) was read as INS promoter inh -44.
For O=C(COC(=O)CCSc1ccc(Cl)cc1)NCCc1ccccc1 the results were E-sel TNF inh 41 and Phagocytosis inh -5.
Screening COc1ccc(OC)c(/C=N/NC(=O)CSc2cc(C)nc3c(OC)cccc23)c1 returned INS promoter inh 27.
Screening CNC(=O)c1cc(C)c(-c2ccccc2)s1 returned INS promoter inh 89*, E-sel TNF inh 24, VCAM1 TNFa inh 19, Phagocytosis inh -1, TNFa cytotox -7 and F-actin modifier 6.
CCOC(=O)c1sc2nc(C)nc(NCCc3ccccn3)c2c1C was read as INS promoter inh 94* and E-sel TNF inh -22.
`Cc1cc(C)cc(NC(=S)NN)c1` gave INS promoter inh 29 and E-sel TNF inh -12.
`Cc1cc(C(=O)NN=C2C3CC4CC(C3)CC2C4)c2ccccc2n1` gave INS promoter inh 26, E-sel TNF inh -3, VCAM1 TNFa inh 52*, Phagocytosis inh -5, TNFa cytotox 27 and F-actin modifier -47.
O=C1C=C(c2ccccc2)C(O)(c2ccccc2)C1 (centres undefined) was read as E-sel TNF inh 61*, VCAM1 TNFa inh -1, Phagocytosis inh -1, TNFa cytotox -24 and F-actin modifier 2.
For COc1ccccc1NC(=O)Nc1c(C)n(C)n(-c2ccccc2)c1=O the results were INS promoter inh 100*, E-sel TNF inh 18, VCAM1 TNFa inh 10, Phagocytosis inh -4, TNFa cytotox -13 and F-actin modifier -9.
O=C(N/N=C/C1C(c2ccccc2)C1(Cl)Cl)c1cccc(Br)c1 (centres undefined) was read as INS promoter inh -54, E-sel TNF inh -28, VCAM1 TNFa inh 2, Phagocytosis inh -2, TNFa cytotox -4 and F-actin modifier -12.
For Cc1ncc([N+](=O)[O-])n1CC(=O)NC1CCCCCC1 the results were INS promoter inh 0.
